KB-V1 cytotox: kills drug-selected multidrug resistant KB-V1 cells | KB-V1 MDR cells viability, CellTiter-Glo, 72 h | Potency, µM (titrated, usually from 46.1 µM), hits mostly cytotoxic | hit rate 3.4% among 400,000; note: % is set by controls: 0 for no effect and ±100 for the full control effect; nearly all actives have a fitted effect of over 60% in size
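KB-V1, DMEM (no phenol red) + 10% FBS; cpd pin-transferred, titration series; 72 h, 37 degrees C; CellTiter-Glo, luminescence. Data normalized, curve-fit.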
SW480 rereplic: inducers of DNA re-replication in SW480 colon cancer cells. SW480 DNA re-replication, Hoechst DNA content imaging, 48 h. Potency, µM (doses to about 46.1 µM), for inactives: at the top dose re-replication activation, actives largely listed as activators. hit rate 1.8% among 340,000. AID 624297; note: % of control where 0% means no effect; nearly all actives have a fitted effect of over 55% in size
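Compounds, transferred as 23 nL by pin tool, were incubated with cells for 48 hr; DNA content per nucleus was then quantified by Hoechst staining and fluorescence plate imaging.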
MCF10A rerep: inducers of DNA re-replication in MCF 10A breast cells; MCF 10A DNA re-replication, Hoechst nuclear intensity, 48 h; AID 624296; hit rate 2.9% among 350,000; Potency, µM (series often up to 46.1 µM), for inactives: at the top dose activity, positive = re-replication, actives largely listed as activators; note: % of control where 0% means no effect; nearly all actives have a fitted effect of over 50% in size
KB-3-1 cytotox: KB-3-1 parental cell cytotoxicity | KB-3-1 viability, CellTiter-Glo ATP luminescence, 72 h | Potency, µM (top dose mostly 46.1 µM), actives largely listed as cytotoxic | hit rate 1.4% among 400,000; note: % is set by controls: 0 for no effect and ±100 for the full control effect; nearly all actives have a fitted effect of over 60% in size
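Using CellTiter-Glo luminescence, growth of non-resistant KB-3-1 adenocarcinoma cells is assessed 72 h after pin-tool compound addition at 37 °C. Normalized responses across the concentration series yield fitted curves.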
HT1080-NT tox: kills 2HG-producing HT-1080-NT fibrosarcoma cells | hit rate 1.6% among 360,000 | Potency, µM (top dose mostly 46.1 µM), without a hit: at the highest dose activity, negative = less viability, most hits filed as cytotoxic | HT-1080-NT fibrosarcoma viability, CellTiter-Glo ATP luminescence, 48 h;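 note: NT is the 2HG producing partner of a matched IDH1 knockdown line; 0% = DMSO-treated cells and -100% = media-only wells without cells; nearly all actives have a fitted effect of over 55% in size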
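750 cells/well, RPMI + 5% FBS; 2 h settle, compound pin-transfer, 48 h at 37 degrees C. CellTiter-Glo 10 min RT, luminescence. Normalized to DMSO and media-only wells.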
HT1080 IDH1KD tx: toxicity to HT-1080 IDH1 knockdown cells (counter line). AID 686971. HT-1080 IDH1 knockdown viability, ATP luminescence, 48 h. Potency, µM (doses to about 46.1 µM), without a hit: at the highest dose activity, negative = toxicity, most hits filed as cytotoxic. hit rate 2% among 360,000;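 note: 0% = DMSO wells and -100% = cell-free medium wells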
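CellTiter-Glo luminescence after 48 h compound exposure at 37 degrees C of IDH1-knockdown HT-1080 cells in 5% FBS RPMI. %Activity scaled between DMSO wells and cell-free media wells, with curves fitted and assigned curve classes.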
Starred values were filed as active, the others as inactive; i = inactive; u = inconclusive; x = no result shown; ! = a repeat was not active; [ ] = dose if it differs, or a comment. Compounds with a hit are over-represented: about 8% of the library has one in this group of screens. Calls come from the whole dose curve; as a rule, active = well fitted curve in the direction sought with a large enough effect; inconclusive = small, poorly fitted or top-dose-only effect, or another doubt; inactive = no such curve, though single readings can be large; an effect the other way counts as inactive or inconclusive. Potency is the fitted concentration of half-maximal effect.

SMILES | KB-V1 cytotox | SW480 rereplic | MCF10A rerep | KB-3-1 cytotox | HT1080-NT tox | HT1080 IDH1KD tx
CCOC(=O)c1scc(-c2ccc(C)cc2)c1S(=O)(=O)Nc1ccc(OC)c(Cl)c1 | i | x | x | i | x | x
CC1CCCC(C)N1CCCNC(=O)c1cc2c(s1)-c1ccccc1OC2 (stereo not drawn) | i | u | 30% | i | u | 21µM*
CC1(C)C=Cc2cc(-c3coc4cc(O)cc(O)c4c3=O)cc(O)c2O1 | u | -9% | 15µM* | i | 0% | -12%
CCC(C)[C@H](NC(=O)NCc1ccc(Cl)cc1)C(=O)OC (stereo partly drawn) | 21µM* | -4% | -1% | i | -5% | 0%
CCc1nnc(NC(=O)c2ccc(OC)c(S(=O)(=O)N3CCCC3)c2)s1 | 21µM* | -8% | 5% | i | 0% | -12%
CCCCNC(=O)C(C#N)c1nc2ccccc2nc1N1CCN(Cc2ccc3c(c2)OCO3)CC1 (stereo not drawn) | i | 1% | u | i | 8% | 10%
S=C1NC=NC2N=CNC12 (stereo not drawn) | x | u | 17% | x | x | x
CC1(C)Cc2c(sc(NC(=O)c3ccc(C(=O)c4ccccc4)cc3)c2C(N)=O)C(C)(C)N1 | u | 21µM* | 23µM* | u | 10µM* | 9.2µM*
CC(=O)Nc1nc(CC(C)C)cc2c1c(=O)oc1ccccc12 | i | 0% | -8% | i | -2% | -8%
Cc1ccc(N2/C(=N/c3nc(C)cc(C)n3)NC(=O)CC2C(=O)O)cc1 (stereo not drawn) | i | 14% | 18µM* | i | 0% | -4%
CCOC(=O)c1[nH]c(C)c(CCC(=O)NCc2ccc(OCC)cc2)c1C | i | x | x | i | x | x
COc1cccc(N2CCN(C(=O)c3[nH]c(C)c(C(C)=O)c3C)CC2)c1 | 5.6µM* | 7.1µM* | u | 6.3µM* | 7.1µM* | 5.6µM*
COC1=C(Nc2ccc(O)cc2)C(=O)c2ccccc2C1=O | u | u | u | u | 10µM* | 23µM*
CC(C)(C)OC(=O)N1CCC(c2c(C(=O)NCCN3CCOCC3)cnn2-c2ccc(F)cc2F)CC1 | u | x | x | i | x | x
COc1cccc(-n2nc(C#N)c(Cl)cc2=O)c1 | i | u | 4.5µM* | u | 9.2µM* | 15µM*
CCn1cc(C(=O)NCc2ccco2)c(=O)c2cc(S(=O)(=O)N3CCC(C)CC3)ccc21 | 5.8µM* | 4% | 23% | u | u | u
CC(=O)N1N=C(C)CC1c1ccc(OCc2ccccc2)cc1 (stereo not drawn) | i | -7% | 1% | i | -1% | -1%
Cc1cc(C)c(C(N)=O)c(SCC(=O)c2cc(C)c(C)cc2C)n1 | u | -2% | -6% | i | -16% | -24%
COc1ccc(NC(=O)c2cc(C3CC3)nc3c2c(C)nn3-c2ccc(C)cc2)cc1OC | i | x | x | i | x | x
CCOc1ccc(NC(=O)C2CCN(c3nnnn3-c3ccccc3)CC2)cc1 | 8.2µM* | -2% | 3% | i | 0% | -1%
O=C(CCNS(=O)(=O)c1ccccc1)N1CCCCCCC1 | i | -28% | -9% | i | 1% | 3%
CCOC(=O)c1c(C)oc2nc(C)nc(NCCc3ccc(OCC)cc3)c12 | u | x | x | i | x | x
Cc1ccccc1NC(=O)CN1C(=O)CCn2nc(-c3cccn3C)cc21 | i | x | x | i | x | x
COC(=O)c1ccc2nc(-c3ccc(Cl)cc3)c(Cc3ccccc3OC)n2c1 | i | x | x | i | -3% | -6%
COc1ccc(S(=O)(=O)n2nc(-c3ccco3)nc2NCc2ccc(C(C)C)cc2)cc1 | i | x | x | i | x | x
SMILES | KB-V1 cytotox | SW480 rereplic | MCF10A rerep | KB-3-1 cytotox | HT1080-NT tox | HT1080 IDH1KD tx
CC1(C(=O)Nc2ccc(Cl)c(C(F)(F)F)c2)Cc2c(-c3ccc(C(N)=O)cc3)ccnc2O1 (stereo not drawn) | u | x | x | u | 16µM* | 16µM*
COc1cc(CNCCSc2nnnn2C)ccc1OCc1ccccc1C | i | x | x | i | x | x
CCOC(=O)CCS(=O)(=O)c1nc(-c2ccccc2)cc(C(F)(F)F)n1 | i | 27% | u | u | u | 5.2µM*
Cc1cc(-n2c(C)c3c(C)nnc(C)c3c2C)ccc1N | i | u | 21µM* | i | 2% | -2%
CCCOc1ccc(C(=O)Nc2ccc3oc(-c4ccc5ccccc5c4)nc3c2)cc1 | i | x | x | i | x | x
S=C(NCCN1CCCCC1)Nc1ccccc1 | i | -7% | 5% | i | 0% | 0%
Cc1ccc(-c2noc(CN(C(=O)c3ccc(C(C)(C)C)cc3)C(C)C)n2)cc1 | i | x | x | i | x | x
CC(=O)c1ccc(N2CCN(S(=O)(=O)c3ccc4c(c3)CC(C)N4C(C)=O)CC2)cc1 (stereo not drawn) | 8.2µM* | -3% | 2% | u | u | u
Cc1cc(-n2c(SCC(=O)Nc3ccc(F)c(F)c3)nc3n[nH]c(C)c3c2=N)ccc1Cl | i | u | 2.3µM* | i | u | 0%
CCC(=O)N1CCc2cc(S(=O)(=O)Nc3cc(C)ccc3OC)ccc21 | i | x | x | i | x | x
O=C(CCl)Nc1cccc(Oc2cnccn2)c1 | u | 51% | u | 21µM* | u | u
CCOC(=O)C(C)Sc1ccc2nnc(-c3ccc(F)cc3)n2n1 (stereo not drawn) | 15µM*! | 2% | 16% | u | 18% | 9%
CC(=O)Nc1ccc(C(=O)N2CCCCC2c2cc(C(=O)Nc3cccc4c3CCCC4)no2)cc1 (stereo not drawn) | u | x | x | u | 16µM* | 5.8µM*
COc1ccc(NC(=O)CCN2C(=O)[C@@H]3[C@H](C2=O)[C@H]2C=C[C@@H]3C2)cc1 | i | 17% | 4% | i | 18µM* | u
COc1ccc(C)cc1N1C(=N)/C(=C2/Nc3ccccc3S2)C(c2ccccc2)C1=O (stereo not drawn) | 21µM* | u | 23µM* | u | -14% | -11%
Cc1cc(/C=C(\C#N)C(=O)NC2CCCCCC2)c(C)[nH]1 | u | -4% | -27% | i | -8% | -19%
Cc1nn2c(=O)cc(COC(=O)Cc3ccccc3)nc2s1 | i | x | x | i | x | x
Cc1nn(C(=O)COc2ccccc2Br)c(C)c1Sc1ccccc1 | i | x | x | i | x | x
